The values that follow come from PubChem BioAssay (Tox21).

Assay [1] is described as follows: Nuclear factor erythroid 2-related factor 2/antioxidant responsive element (Nrf2/ARE) small molecule agonists: qHTS cell viability counter screen in human keratinocytes (AID 1919968; active = well fitted curve in the direction sought with a large enough effect in the repeat runs; an effect the other way counts as inactive or inconclusive; also: nearly all actives have a fitted effect of over 55% in size; also: potency is read from the fitted curve at half-maximal effect). Summed up:
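Parallel cytotoxicity read: KeratinoSens HaCaT cells, compound treatment 23 h, viability by CellTiter-Fluor fluorescence 1 h post-reagent.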
In general terms: Quantitative high-throughput screening tests each substance at several concentrations.

Assay [2] is described as follows: Nuclear factor erythroid 2-related factor 2/antioxidant responsive element (Nrf2/ARE) small molecule agonists: luciferase reporter gene qHTS assay in human keratinocytes (AID 1919969; also: nearly all actives have a fitted effect of over 35% in size; also: potency is read from the fitted curve at half-maximal effect). (In general: In a reporter assay the amount or activity of a reporter protein is the signal.)
Assay [3] has as its target Gonadotropin-releasing hormone receptor (Homo sapiens) (UniProt P30968). In words: Human gonadotropin-releasing hormone receptor (GnRHR) small molecule agonists, calcium flux assay in GnRHR-HEK293 cells (AID 1920063). Also: nearly all actives have a fitted effect of over 35% in size. Also: potency is read from the fitted curve at half-maximal effect. Summed up:
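Calcium flux, agonist mode, human GnRHR stably integrated in HEK293; dye 1 h at 37 C before compound; Ex/Em=480/540 kinetic read, 3 min; 15 concentrations, triplicate.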
(In general: A change in cytosolic calcium serves as a functional read-out for many receptors and channels.)

In assay [4] the target is KiSS-1 receptor (Homo sapiens) (UniProt Q969F8). In words: Human kisspeptin (KISS1R) small molecule agonists, calcium flux assay in KISS1R-HEK293 cells (AID 1920064; active = well fitted curve in the direction sought with a large enough effect in the repeat runs; an effect the other way counts as inactive or inconclusive). Summed up:
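Triplicate 15-concentration series were applied to dye-loaded human KISS1R HEK293 cells, and agonist-evoked calcium fluorescence was captured for 3 min.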

Assay [5] is described as follows: G protein-coupled receptor (GPCR) small molecule agonists, calcium flux assay: HEK293 wild type cell line counter screen (AID 1920065). Summed up:
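Non-specific calcium responders were flagged by adding DMSO-dissolved compounds to dye-loaded cells and reading 480/540 nm fluorescence each second for 3 min; ATP served as positive control.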

Assay [6] is described as follows: p53 small molecule agonists, cell-based qHTS assay with rat liver microsomes: qHTS cell viability counter screen (AID 1963580). Also: nearly all actives have a fitted effect of over 45% in size. Summed up: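 Luminescent ATP readout (CellTiter-Glo, 30 min at room temperature) reports viability of p53RE-bla HCT-116 cells after 16 h at 37 C with test compounds under metabolic activation by rat liver microsomes and NADPH at 0.5 mg/mL final each.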

Assay [7] deals with Muscarinic acetylcholine receptor M1 (Homo sapiens) (UniProt P11229). Kind of assay: Cholinergic receptor muscarinic 1 (CHRM1) small molecule antagonists, cell-based qHTS assay (AID 1963588). Also: nearly all actives have a fitted effect of over 40% in size. Also: potency is read from the fitted curve at half-maximal effect. Summed up: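 Compounds were tested at 15 concentrations in three independent runs. Dye-loaded CHRM1-CHO cells were exposed 5 min at room temperature before stimulation by acetylcholine added at 50nM. Intracellular calcium was read kinetically on FDSS for 3 min.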
Chain of Muscarinic acetylcholine receptor M1 (Homo sapiens) (P11229 whole entry, looked up): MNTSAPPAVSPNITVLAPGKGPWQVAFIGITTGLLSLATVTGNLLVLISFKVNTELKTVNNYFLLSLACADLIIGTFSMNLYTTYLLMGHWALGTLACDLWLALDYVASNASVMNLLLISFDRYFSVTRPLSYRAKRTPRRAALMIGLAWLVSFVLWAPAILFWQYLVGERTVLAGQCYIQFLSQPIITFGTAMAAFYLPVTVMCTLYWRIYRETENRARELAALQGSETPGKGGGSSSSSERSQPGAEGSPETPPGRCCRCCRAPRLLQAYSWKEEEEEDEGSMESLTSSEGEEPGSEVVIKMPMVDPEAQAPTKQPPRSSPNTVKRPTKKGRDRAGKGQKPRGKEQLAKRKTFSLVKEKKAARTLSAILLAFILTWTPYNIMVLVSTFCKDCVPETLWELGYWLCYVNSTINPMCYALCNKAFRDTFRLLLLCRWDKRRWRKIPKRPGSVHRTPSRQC

Assay [8] shares this target. Kind of assay: Cholinergic receptor muscarinic 1 (CHRM1) small molecule agonists, cell-based qHTS assay (AID 1963589). Also: nearly all actives have a fitted effect of over 35% in size. Summed up:
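qHTS, 15-point titration, 3 independent runs: compounds pin-transferred onto dye-loaded CHRM1-CHO cells (human M1), calcium fluorescence followed every second to detect agonism.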

Assay [9] deals with Beta-2 adrenergic receptor (Homo sapiens) (UniProt P07550). In words: Adrenergic beta2 receptor (ADRB2) small molecule antagonists, cell-based qHTS assay (AID 1963592). Also: series mostly up to about 92 µM; nearly all actives have a fitted effect of over 50% in size. Summed up: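 Assay format: CHO-ADRB2 cells, 18-20hr seeding at 37C/5% CO2, then compound plus 1nM isoproterenol agonist mix for 0.5hr RT. Homogeneous time-resolved fluorescence cAMP detection after 1hr, expressed as 665/615 nm ratio.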
Chain of Beta-2 adrenergic receptor (Homo sapiens) (P07550 whole entry, looked up): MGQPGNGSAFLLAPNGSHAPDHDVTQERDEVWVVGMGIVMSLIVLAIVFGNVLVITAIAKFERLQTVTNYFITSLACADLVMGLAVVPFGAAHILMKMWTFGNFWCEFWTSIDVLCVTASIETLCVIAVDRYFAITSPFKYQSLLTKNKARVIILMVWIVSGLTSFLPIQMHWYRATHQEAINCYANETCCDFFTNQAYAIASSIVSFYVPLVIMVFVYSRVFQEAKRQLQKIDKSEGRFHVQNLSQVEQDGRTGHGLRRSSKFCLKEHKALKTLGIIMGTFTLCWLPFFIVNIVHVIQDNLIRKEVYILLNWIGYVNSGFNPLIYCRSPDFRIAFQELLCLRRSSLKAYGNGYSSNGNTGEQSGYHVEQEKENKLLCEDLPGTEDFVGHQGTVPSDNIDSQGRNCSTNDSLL

The target is the same in assay [10]. Kind of assay: Adrenergic beta2 receptor (ADRB2) small molecule agonists, cell-based qHTS assay (AID 1963593).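 Also: CHO cells stably overexpressing human ADRB2.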 Summed up:
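CHO cells stably over-expressing ADRB2 were plated overnight at 37C, then dosed with compounds plus a stimulation mix containing 100uM IBMX and 25uM Ro-20-1724 for 0.5hr at room temperature. cAMP was measured by HTRF competition, 1hr.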

Assay [11] concerns the target D(2) dopamine receptor (Homo sapiens) (UniProt P14416). Kind of assay: Dopamine D2 receptor (DRD2) small molecule agonists, cell-based qHTS assay (AID 1963594). Also: nearly all actives have a fitted effect of over 35% in size. Summed up: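 HEK293 cells stably expressing DRD2 were cultured 24 h at 37 C, then given Ro20-1724 (0.1 mM final) and compounds for 10 min at room temperature. NKH477 (200nM) was then added for 30 min. cAMP was read by HTRF.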

The target is the same in assay [12]. Kind of assay: Dopamine D2 receptor (DRD2) small molecule antagonists, cell-based qHTS assay (AID 1963595; active = well fitted inhibition curve with a large enough effect in the signal ratio in the repeat runs, with a control signal flat; the % refers to the signal ratio; also: potency is read from the fitted curve at half-maximal effect). Summed up: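 Antagonism was scored as restored cAMP in HEK293-DRD2 cells. These cells were stimulated with 200 nM NKH477 and 12 nM quinpirole for 30 min at room temperature, in the presence of 0.1 mM Ro20-1724.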
Assay [13] in a line: p53 small molecule agonists, cell-based qHTS assay with human liver microsomes: qHTS cell viability counter screen (AID 1963579). Also: nearly all actives have a fitted effect of over 45% in size. Summed up: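 Cytotoxicity counter screen: p53RE-bla, 4,000 cells/well; 5 h settle, 37 C/5% CO2; cpd + HLM 0.5 mg/mL + NADPH 0.5 mg/mL (final); 16 h, 37 C; CellTiter-Glo, 30 min RT, luminescence.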
Assay [14] deals with 5-hydroxytryptamine receptor 2A (Homo sapiens) (UniProt P28223). Kind of assay: 5-hydroxytryptamine receptor 2A (HTR2A) small molecule antagonists, cell-based qHTS assay (AID 1963586). Also: nearly all actives have a fitted effect of over 45% in size. Summed up: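 CHO cells stably expressing human HTR2A were plated for 18 h at 37 C, then loaded with calcium dye for 1 h. Compounds were preincubated 5 min at room temperature before DOI (4 nM solution) was added. Kinetic fluorescence was read for 3 min.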
Chain of 5-hydroxytryptamine receptor 2A (Homo sapiens) (P28223 whole entry, looked up): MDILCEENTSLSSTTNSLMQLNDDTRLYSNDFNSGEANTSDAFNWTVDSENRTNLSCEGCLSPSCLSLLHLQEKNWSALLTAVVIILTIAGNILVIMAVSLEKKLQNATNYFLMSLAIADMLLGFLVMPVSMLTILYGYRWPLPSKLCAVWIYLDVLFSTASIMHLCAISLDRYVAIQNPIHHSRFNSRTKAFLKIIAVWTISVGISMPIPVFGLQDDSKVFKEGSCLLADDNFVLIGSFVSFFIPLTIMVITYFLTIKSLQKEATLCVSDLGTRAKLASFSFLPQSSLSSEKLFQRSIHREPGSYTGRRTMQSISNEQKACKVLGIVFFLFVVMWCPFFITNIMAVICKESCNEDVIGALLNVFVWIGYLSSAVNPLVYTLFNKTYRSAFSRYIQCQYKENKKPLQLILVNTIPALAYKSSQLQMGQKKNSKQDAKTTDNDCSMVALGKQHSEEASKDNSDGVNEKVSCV

Assay [15] has the same target. Kind of assay: 5-hydroxytryptamine receptor 2A (HTR2A) small molecule agonists, cell-based qHTS assay (AID 1963587). Also: nearly all actives have a fitted effect of over 30% in size. Summed up:
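HTR2A-CHO cells, plated 18 h at 37 C/5% CO2, dye-loaded 1 h at 37 C; compounds in DMSO added by pin tool (agonist mode). Intracellular calcium flux read as kinetic fluorescence on FDSS over 2 min at 1 s intervals.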

The nature of assay [16]: cAMP Responsive Elements (CRE) small molecule antagonists, cell-based qHTS assay (AID 1963591; active = well fitted inhibition curve with a large enough effect in the signal ratio in the repeat runs, not every such curve was filed as active; the % refers to the signal ratio). Summed up: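 Fluorescence intensity from cleaved LiveBLAzer B/G substrate (2 h, room temperature) quantified CRE-bla activity in HEK 293T cells exposed 3 h to compound with 0.25 uM final NKH477.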
Assay [17] is described as follows: p53 small molecule agonists, cell-based qHTS assay: qHTS cell viability counter screen (AID 1963581). Also: nearly all actives have a fitted effect of over 45% in size. Summed up:
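Multiplexed with the reporter read, a CellTiter-Glo step (30 min, room temperature) gauges ATP-based viability of HCT-116 p53RE-bla cells after 16 h compound incubation at 37 C.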

Assay [18] is described as follows: cAMP Responsive Elements (CRE) small molecule agonists, cell-based qHTS assay (AID 1963590). Summed up:
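Quantitative HTS for CRE agonists: HEK 293T CRE-bla cells, overnight plating, 3 h compound incubation at 37 C/5% CO2, then 2 h room-temperature LiveBLAzer B/G FRET substrate loading.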

Molecules are shown by their SMILES. Values joined by “and” are separate entries in the source; they are usually repeats but may differ in a detail not shown here. Equal entries are not always repeated. Results filed as inconclusive are left out. Where a structure was tested more than once in an assay, its records may differ in their call. Active and inactive are the calls of the source. Unless noted, calls follow the shape of the full dose curve.

Chain of Gonadotropin-releasing hormone receptor (Homo sapiens) (P30968 whole entry, looked up): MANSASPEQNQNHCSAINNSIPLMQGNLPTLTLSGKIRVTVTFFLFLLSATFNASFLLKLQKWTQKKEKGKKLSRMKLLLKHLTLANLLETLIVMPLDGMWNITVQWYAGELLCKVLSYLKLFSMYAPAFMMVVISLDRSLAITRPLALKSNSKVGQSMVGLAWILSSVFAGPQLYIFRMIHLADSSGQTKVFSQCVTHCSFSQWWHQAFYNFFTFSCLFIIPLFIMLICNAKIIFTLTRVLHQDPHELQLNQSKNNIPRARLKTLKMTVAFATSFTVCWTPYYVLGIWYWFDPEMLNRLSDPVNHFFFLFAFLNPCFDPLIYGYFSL
Chain of D(2) dopamine receptor (Homo sapiens) (P14416 whole entry, looked up): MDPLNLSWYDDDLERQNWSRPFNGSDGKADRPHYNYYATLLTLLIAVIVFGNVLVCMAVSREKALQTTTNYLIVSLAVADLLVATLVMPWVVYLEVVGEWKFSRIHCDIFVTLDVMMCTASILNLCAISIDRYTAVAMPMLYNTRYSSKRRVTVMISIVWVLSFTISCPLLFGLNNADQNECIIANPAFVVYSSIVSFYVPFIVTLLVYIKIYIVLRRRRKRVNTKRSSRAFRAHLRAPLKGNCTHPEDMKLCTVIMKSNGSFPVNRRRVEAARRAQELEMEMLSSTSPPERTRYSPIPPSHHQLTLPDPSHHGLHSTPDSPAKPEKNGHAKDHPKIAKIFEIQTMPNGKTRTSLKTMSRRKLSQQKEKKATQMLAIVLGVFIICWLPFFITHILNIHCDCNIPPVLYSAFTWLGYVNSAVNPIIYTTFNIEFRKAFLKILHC
Chain of KiSS-1 receptor (Homo sapiens) (Q969F8 whole entry, looked up): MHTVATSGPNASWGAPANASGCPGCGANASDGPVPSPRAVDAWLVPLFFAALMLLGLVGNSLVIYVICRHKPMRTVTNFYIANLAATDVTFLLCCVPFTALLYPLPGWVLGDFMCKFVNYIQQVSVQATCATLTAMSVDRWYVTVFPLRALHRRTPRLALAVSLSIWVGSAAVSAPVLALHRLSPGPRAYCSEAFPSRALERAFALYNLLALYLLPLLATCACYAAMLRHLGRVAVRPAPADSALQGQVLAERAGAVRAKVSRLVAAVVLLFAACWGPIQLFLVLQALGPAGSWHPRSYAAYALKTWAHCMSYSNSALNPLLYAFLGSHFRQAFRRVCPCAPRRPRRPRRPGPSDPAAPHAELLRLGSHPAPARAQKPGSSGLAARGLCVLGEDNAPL

Take `Cc1cc(OCCOCC[N+](C)(C)Cc2ccccc2)ccc1C(C)(C)CC(C)(C)C`: the Potency in [1] was 21.6 µM (active) and 7.5 µM (active); in assay [3], 38.7 µM (active); in assay [7] it was 2.96 µM (active) and 2.59 µM (active); in assay [12], 38.3 µM (active). The Potency entry in assay [2], in assay [4], in [5], in assay [6], in [8] and in assay [9] was “inactive” in each case. Further, the Potency entry in [10] and in [11] was “inactive” in each case.

Regarding `CC1COc2ccccc2N1C(=O)C(Cl)Cl` (configuration not stated), the Potency result in assay [1], in assay [3], in assay [4], in [5], in assay [13] and in assay [6] was “inactive” throughout. Further, the Potency result in [14], in [15], in assay [7], in assay [8], in assay [16] and in assay [9] was “inactive” each time. Besides, the Potency entry in [10], in [11] and in assay [12] was “inactive” each time. Also, the Potency in assay [2] was 21.6 µM (active).

Consider `O=C1CC2(CCCC2)CC(=O)N1CCCCN1CCN(c2ncccn2)CC1`, for which the Potency result in assay [1], in assay [2], in assay [3], in assay [4], in [5] and in assay [13] was “inactive” throughout. Besides, the Potency entry in assay [6], in assay [17], in assay [18], in assay [16] and in [10] was “inactive” each time.

With `CO[Si](CCCNCCN)(OC)OC`, the Potency result in assay [1], in [2], in assay [3], in assay [4], in assay [5] and in [13] was “inactive” in each case. The Potency result in assay [6], in assay [17], in assay [14], in assay [7], in assay [8] and in assay [16] was “inactive” throughout. The Potency entry in assay [9], in assay [10], in assay [11] and in assay [12] was “inactive” each time.

Take `COC(=O)Nc1nc2ccc(S(=O)c3ccccc3)cc2[nH]1` (configuration not stated): the Potency result in [1], in assay [3], in [4], in [5], in [13] and in assay [6] was “inactive” each time. In addition, the Potency result in [18], in assay [16], in [9], in [10], in assay [11] and in [12] was “inactive” in each case. Besides, in [2], the Potency entry was “inactive and 13.3 µM (active)”.

For `O=C(c1ccccc1)c1ccccc1O`, the Potency result in [1], in assay [2], in [3], in [4], in [5] and in assay [13] was “inactive” in each case. The Potency result in assay [6], in [17], in assay [15], in assay [7], in assay [8] and in [16] was “inactive” throughout. Further, the Potency result in assay [9] and in [12] was “inactive” throughout.

Regarding `Cc1cc(O)cc(C)c1Cl`, the Potency result in [1], in [2], in [3], in assay [4], in assay [5] and in [13] was “inactive” each time. The Potency entry in [6], in assay [17], in assay [16], in [9], in [11] and in assay [12] was “inactive” each time.

In the case of `COS(C)(=O)=O`, the Potency entry in [1], in assay [2], in assay [3], in assay [4], in assay [5] and in assay [13] was “inactive” each time. In addition, the Potency result in [6], in assay [17], in [16], in assay [9], in [10] and in assay [11] was “inactive” in each case. Moreover, the Potency entry in assay [12] is “inactive”.
